These results are taken from PubChem BioAssay (EPA / NIEHS).

Assay [1] is described as follows: TOX21_p53_BLA_p2_viability: Viability Assessment in the Tox21 HCT-116 p53 Agonism Beta-lactamase Assay, Phase 2 (AID 2283591).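 Note: compound exposure lasted 16 h at 37 °C; actives lower the ATP signal meaning cytotoxicity.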 In a few lines: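 Cytotoxicity readout: CellTiter-Glo ATP luminescence, 30 min at room temperature, after the beta-lactamase read. Cells were HCT116 exposed 16 h at 37C to compounds pin-transferred at 217-fold dilution from DMSO stocks.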

For assay [2], the target named is Cellular tumor antigen p53 (Homo sapiens) (UniProt P04637). The assay can be described thus: TOX21_p53_BLA_p2_ratio: Tox21 HCT-116 p53 Agonism Beta-lactamase Assay, Ratio, Phase 2 (AID 2283592). In a few lines:
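Cleaved-to-uncleaved substrate ratio (460 vs 530 nm) measured in HCT116 cells with an inducible beta-lactamase reporter linked to p53 activity. Compounds incubated 16 h at 37C before 2 h room-temperature CCF4-AM loading.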

Assay [3] shares this target. The assay can be described thus: TOX21_p53_BLA_p3_ratio: Tox21 HCT-116 p53 Agonism Beta-lactamase Assay, Ratio, Phase 3 (AID 2283596). In a few lines: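 Cells were seeded at 4000/well, rested 5 h at 37C, then dosed with DMSO compound solutions (217-fold dilution) for 16 h. CCF4-AM substrate was loaded for 2 h at room temperature, and the 460/530 nm emission ratio was fitted for gain of signal versus DMSO.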

The nature of assay [4]: TOX21_p53_BLA_p4_viability: Viability Assessment in the Tox21 HCT-116 p53 Agonism Beta-lactamase Assay, Phase 4 (AID 2283597).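 Note: hits lower the luminescence signal meaning cytotoxicity.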 In a few lines: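 Viability is taken as cellular ATP: after 16 h compound exposure of HCT116 cells and a 2 h room-temperature CCF4-AM substrate step, CellTiter-Glo reagent is added and luminescence is measured 30 min later.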
The target of assay [5] is Cellular tumor antigen p53 (Homo sapiens) (UniProt P04637). Kind of assay: TOX21_p53_BLA_p5_ratio: Tox21 HCT-116 p53 Agonism Beta-lactamase Assay, Ratio, Phase 5 (AID 2283599). A digest of the protocol:
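Beta-lactamase reporter ratio (blue 460 nm over green 530 nm, 405 nm excitation) after 2 h CCF4-AM loading, in HCT-116 cells exposed 16 h at 37 C to compounds pinned at 217-fold dilution. Increases relative to DMSO baseline scored.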

A short description of assay [6]: TOX21_p53_BLA_p5_viability: Viability Assessment in the Tox21 HCT-116 p53 Agonism Beta-lactamase Assay, Phase 5 (AID 2283600). In a few lines:
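Viability is taken from cellular ATP content, measured by luciferase luminescence in the same wells after the beta-lactamase ratio read. Cells are seeded at 4000 per well and exposed to DMSO-dissolved compounds, diluted 217-fold, for 16 h.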

The nature of assay [7]: TOX21_p53_BLA_p3_viability: Viability Assessment in the Tox21 HCT-116 p53 Agonism Beta-lactamase Assay, Phase 3 (AID 2283593).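 Note: cells exposed to compound for 16 h before reading.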 In a few lines:
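Cellular ATP was quantified by CellTiter-Glo luminescence, read after 30 min at room temperature. Beforehand, HCT116 cells (4000/well) received compound 5 h post-seeding, 217-fold diluted from DMSO, then incubated 16 h at 37C.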

Assay [8] addresses Cellular tumor antigen p53 (Homo sapiens) (UniProt P04637). Kind of assay: TOX21_p53_BLA_p4_ratio: Tox21 HCT-116 p53 Agonism Beta-lactamase Assay, Ratio, Phase 4 (AID 2283601). In a few lines: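 Signal is the blue/green (460nm/530nm) ratio of cleaved versus uncleaved CCF4-AM substrate, read after 2 h substrate loading. Cells were HCT116 carrying the p53-responsive beta-lactamase reporter, dosed 16 h at 37C, 5% CO2; CellTiter-Glo measured in parallel.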

Assay [9] has as its target PGR (gene 5241) (UniProt P06401). Kind of assay: TOX21_PR_BLA_Followup_Antagonist_ratio: Tox21 HEK293 Progesterone Receptor (PR) Antagonism Beta-lactamase Follow-Up Assay, Ratio (AID 2283934).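 Note: PR-UAS-bla HEK293T cells stimulated with 1 nM R5020 agonist for 16 hr.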 A digest of the protocol: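 Measured in PR-UAS-bla HEK293T cells co-treated with compound and 1 nM promegestone for 16 hr; beta-lactamase ratio read after 2 h FRET substrate loading, with parallel CellTiter-Glo cytotoxicity.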

Assay [10] can be described thus: TOX21_PR_BLA_Followup_Agonist_viability: Viability Assessment in the Tox21 HEK293 Progesterone Receptor (PR) Agonism Beta-lactamase Follow-Up Assay (AID 2283935).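 Note: signal loss means lower viability so actives are cytotoxic.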 In a few lines: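 Viability is read as CellTiter-Glo luminescence, where loss of signal indicates cytotoxicity. The cells are PR-UAS-bla HEK293T given compounds for 16 hr at 37C and 5% CO2, in the same wells used for the bla readout.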

Assay [11] in a line: TOX21_PR_BLA_Followup_Antagonist_viability: Viability Assessment in the Tox21 HEK293 Progesterone Receptor (PR) Antagonism Beta-lactamase Follow-Up Assay (AID 2283936).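 Note: cells exposed to compound with R5020 agonist for 16 h; hits lower the luminescence signal meaning cytotoxicity.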 A digest of the protocol:
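PR-UAS-bla HEK293T cells in medium with 2% charcoal-stripped FBS were treated with compounds plus R5020 for 16 hr at 37C. After the beta-lactamase read, CellTiter-Glo was added to the same wells and luminescence read after 30 min at room temperature.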

Assay [12] deals with PGR (gene 5241) (UniProt P06401). Kind of assay: TOX21_PR_LUC_Followup_Agonist: Tox21 HEK293 Progesterone Receptor (PR) Agonism Luciferase Follow-Up Assay (AID 2283937; active = hit-call score of the fitted dose curve at least 0.9, where 1 is the maximum; inactive = score below 0.9). In a few lines:
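In HEK293 cells stably expressing PR-A with a luciferase reporter, compounds were incubated 16 h at 37C, and induced luminescence was quantified with ONE-Glo, multiplexed with cell viability.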

Assay [13] can be described thus: TOX21_PR_LUC_Followup_Antagonist_viability: Viability Assessment in the Tox21 HEK293 Progesterone Receptor (PR) Antagonism Luciferase Follow-Up Assay (AID 2283940). A digest of the protocol: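 Loss of CellTiter-Glo ATP signal indicates cytotoxicity in HEK293-PR-A-luc cells grown in 10% charcoal-stripped FBS medium, seeded 3,000 per well and incubated 16 h with compound at 37C.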

A short description of assay [14]: TOX21_PR_LUC_Followup_Agonist_viability: Viability Assessment in the Tox21 HEK293 Progesterone Receptor (PR) Agonism Luciferase Follow-Up Assay (AID 2283941).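 Note: loss of signal means cytotoxicity so actives lower viability.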 In a few lines:
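Seeding: HEK293-PR-A-luc, 3,000 cells/well, 5 h at 37C. Treatment: compound in DMSO, 16 h, 37C. Read: CellTiter-Glo ATP luminescence, signal loss taken as lower viability.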

Assay [15] addresses Thyroid hormone receptor alpha (Rattus norvegicus) + Thyroid hormone receptor beta (Rattus norvegicus) (UniProt P18113+P63059). The assay can be described thus: TOX21_TR_LUC_GH3_Antagonist_Followup: Tox21 GH3 Thyroid Hormone Receptor Antagonism Luciferase Follow-Up Assay (AID 2283942). A digest of the protocol: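 Loss of T3-driven (1.0 nM final) reporter activity in GH3 cells was read by ONE-Glo luminescence after 24 h incubation at 37C; 15-point compound series spanned 92 uM to 5nM final, 1,500 cells/well.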

The target of a further assay is THRA (gene 7067) (UniProt P10827). Kind of assay: TOX21_TRA_COA_Antagonist_Followup_ratio: Tox21 Thyroid Hormone Receptor alpha Antagonism through Coactivator Recruitment Follow-Up Assay, Ratio (AID 2283953). In a few lines:
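We measured antagonism of T3-type coactivator recruitment using a TR-FRET ratio (emission 520 and 495 nm) between a Tb-labelled anti-GST antibody on TRα LBD (2.5 nM) and SRC-2 peptide (200 nM). Activity was scaled between DMSO and T3 wells.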

Assay [16] can be described thus: TOX21_TRB_BLA_Antagonist_Followup_viability: Viability Assessment in the Tox21 Thyroid Hormone Receptor beta Antagonism Beta-lactamase (BLA) Follow-Up Assay (AID 2283961). In a few lines:
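Cytotoxicity is measured in parallel with the antagonist-mode TRβ beta-lactamase screen, using ATP-coupled luciferase luminescence. Engineered HEK293T cells are treated for 18 h with 11-point compound series in triplicate.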

Another assay addresses THRB (gene 7068) (UniProt P10828). The assay can be described thus: TOX21_TRB_COA_Antagonist_Followup_ratio: Tox21 Thyroid Hormone Receptor beta Antagonism through Coactivator Recruitment Follow-Up Assay, Ratio (AID 2283967). A digest of the protocol: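 Coactivator recruitment to the GST-tagged TRb ligand-binding domain (5.0 nM) was read as the 520/495 nm TR-FRET ratio, using 200 nM fluorescein SRC-2 peptide and 2 nM terbium anti-GST. Scaled between DMSO and T3 wells; loss of signal fitted.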

In assay [17] the target is Retinoic acid receptor RXR-alpha (Homo sapiens) (UniProt P19793). The assay can be described thus: TOX21_TR_RXR_BLA_Antagonist_Followup_ratio: Tox21 Thyroid Hormone Receptor beta Retinoid X Receptor alpha (RXRa) Antagonism Beta-lactamase (BLA) Follow-Up Assay, Ratio (AID 2283972). In a few lines: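 Antagonist mode used GAL4 UAS-driven beta-lactamase in HEK293T cells expressing RXRa, treated for 16 h with compound concentration series. Activity was taken from the blue/green (460:530 nm) ratio of cleaved to uncleaved substrate.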

SMILES strings stand for the structures. Results filed as inconclusive are left out. The source made the active and inactive calls. Rule for the calls, unless noted: active = hit-call score of the fitted dose curve at least 0.9, where 1 is the maximum; inconclusive = response in the unintended direction; inactive = score below 0.9.

Sequence of Cellular tumor antigen p53 (Homo sapiens) (P04637 whole entry, looked up): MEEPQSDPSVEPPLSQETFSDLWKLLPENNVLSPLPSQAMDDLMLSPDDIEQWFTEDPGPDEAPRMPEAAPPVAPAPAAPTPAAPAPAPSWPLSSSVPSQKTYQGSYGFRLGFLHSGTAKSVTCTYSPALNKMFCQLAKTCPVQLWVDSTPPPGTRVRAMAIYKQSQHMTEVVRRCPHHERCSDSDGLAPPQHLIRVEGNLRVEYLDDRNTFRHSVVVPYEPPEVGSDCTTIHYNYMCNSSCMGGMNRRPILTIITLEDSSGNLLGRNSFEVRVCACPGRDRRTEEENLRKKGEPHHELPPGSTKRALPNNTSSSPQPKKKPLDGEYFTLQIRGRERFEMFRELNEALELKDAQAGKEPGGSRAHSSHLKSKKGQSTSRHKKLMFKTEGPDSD
Sequence of PGR (gene 5241) (P06401 whole entry, looked up): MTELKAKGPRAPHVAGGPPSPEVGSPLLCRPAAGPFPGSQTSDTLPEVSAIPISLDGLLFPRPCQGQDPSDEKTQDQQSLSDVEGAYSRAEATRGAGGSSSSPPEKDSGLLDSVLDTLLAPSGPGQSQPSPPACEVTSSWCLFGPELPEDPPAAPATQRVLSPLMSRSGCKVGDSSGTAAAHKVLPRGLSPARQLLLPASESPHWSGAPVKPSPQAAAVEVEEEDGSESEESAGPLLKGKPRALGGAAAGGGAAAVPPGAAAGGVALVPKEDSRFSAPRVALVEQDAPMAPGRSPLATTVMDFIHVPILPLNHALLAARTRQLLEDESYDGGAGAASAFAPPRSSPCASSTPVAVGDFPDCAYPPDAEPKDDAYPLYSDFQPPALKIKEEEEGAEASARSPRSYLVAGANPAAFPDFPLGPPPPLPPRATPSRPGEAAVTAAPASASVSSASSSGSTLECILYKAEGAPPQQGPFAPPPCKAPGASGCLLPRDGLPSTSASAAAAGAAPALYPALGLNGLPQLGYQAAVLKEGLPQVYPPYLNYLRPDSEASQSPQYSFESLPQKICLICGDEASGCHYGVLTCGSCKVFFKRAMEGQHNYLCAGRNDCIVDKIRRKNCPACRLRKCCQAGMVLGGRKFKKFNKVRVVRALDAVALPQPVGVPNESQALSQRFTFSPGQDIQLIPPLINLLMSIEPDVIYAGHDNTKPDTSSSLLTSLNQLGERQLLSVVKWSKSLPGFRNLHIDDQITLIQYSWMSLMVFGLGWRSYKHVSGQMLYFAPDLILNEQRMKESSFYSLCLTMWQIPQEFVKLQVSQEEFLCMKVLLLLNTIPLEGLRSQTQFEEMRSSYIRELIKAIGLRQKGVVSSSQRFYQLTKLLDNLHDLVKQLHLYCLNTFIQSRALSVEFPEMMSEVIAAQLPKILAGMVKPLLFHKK
Sequence of THRA (gene 7067) (P10827 whole entry, looked up, the tested form may be a part): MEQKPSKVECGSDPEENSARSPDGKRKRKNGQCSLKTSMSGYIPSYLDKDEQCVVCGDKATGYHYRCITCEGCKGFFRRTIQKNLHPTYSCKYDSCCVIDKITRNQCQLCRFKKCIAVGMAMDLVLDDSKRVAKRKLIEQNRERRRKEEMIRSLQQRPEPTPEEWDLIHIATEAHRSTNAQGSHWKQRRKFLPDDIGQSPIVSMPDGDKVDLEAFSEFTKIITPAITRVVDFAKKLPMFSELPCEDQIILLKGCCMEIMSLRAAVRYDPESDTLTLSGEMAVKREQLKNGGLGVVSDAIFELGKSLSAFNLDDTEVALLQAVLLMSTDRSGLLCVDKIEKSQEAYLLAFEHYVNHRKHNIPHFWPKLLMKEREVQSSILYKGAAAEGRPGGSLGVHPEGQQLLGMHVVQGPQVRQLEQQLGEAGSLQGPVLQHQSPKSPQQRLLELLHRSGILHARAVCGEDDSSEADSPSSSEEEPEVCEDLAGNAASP
Sequence of THRB (gene 7068) (P10828 whole entry, looked up, the tested form may be a part): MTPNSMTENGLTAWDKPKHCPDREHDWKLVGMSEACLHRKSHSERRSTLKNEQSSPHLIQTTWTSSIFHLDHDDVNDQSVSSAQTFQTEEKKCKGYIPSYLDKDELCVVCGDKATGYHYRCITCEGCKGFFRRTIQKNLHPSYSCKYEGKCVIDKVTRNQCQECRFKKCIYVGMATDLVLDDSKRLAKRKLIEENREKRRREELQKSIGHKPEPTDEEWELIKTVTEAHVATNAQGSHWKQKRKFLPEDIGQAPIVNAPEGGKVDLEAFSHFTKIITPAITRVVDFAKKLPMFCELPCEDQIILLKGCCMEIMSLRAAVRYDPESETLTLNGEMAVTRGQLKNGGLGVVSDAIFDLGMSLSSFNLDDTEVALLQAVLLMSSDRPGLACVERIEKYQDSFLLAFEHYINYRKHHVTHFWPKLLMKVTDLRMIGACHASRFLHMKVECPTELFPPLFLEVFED
Sequence of Retinoic acid receptor RXR-alpha (Homo sapiens) (P19793 whole entry, looked up, the tested form may be a part): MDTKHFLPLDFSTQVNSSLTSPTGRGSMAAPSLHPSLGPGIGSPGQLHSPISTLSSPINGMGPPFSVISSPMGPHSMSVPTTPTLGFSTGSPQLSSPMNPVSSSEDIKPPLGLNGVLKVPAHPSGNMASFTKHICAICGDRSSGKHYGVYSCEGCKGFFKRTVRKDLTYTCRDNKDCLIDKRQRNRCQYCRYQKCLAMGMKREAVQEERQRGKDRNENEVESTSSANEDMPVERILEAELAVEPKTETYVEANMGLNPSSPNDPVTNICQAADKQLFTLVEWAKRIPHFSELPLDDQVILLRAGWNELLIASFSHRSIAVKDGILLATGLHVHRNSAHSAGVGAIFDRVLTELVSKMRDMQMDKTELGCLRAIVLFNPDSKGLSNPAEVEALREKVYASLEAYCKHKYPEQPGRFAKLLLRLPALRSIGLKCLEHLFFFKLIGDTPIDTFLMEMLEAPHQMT

In the case of `ClCCOCOCCCl`, the compound was called inactive in assay [1], in assay [2], in [3], in assay [4], in assay [5] and in assay [6].

For `Nc1nc(N)c(N)c(N)n1`, the call in assay [1], in assay [2], in [3] and in [4] was inactive.

Turning to `O=C1CCCCC1CN1CCCCC1` (stereo unspecified), the outcome in assay [1], in assay [2], in [3] and in assay [4] was inactive.

For the compound `CN1[C@@H]2CC[C@H]1CC(O)C2` (stereo partly specified), the call in [1], in assay [2], in [3], in assay [4], in [5] and in assay [6] was inactive.

With `CCOc1ccc2c3c1O[C@H]1[C@@H](O)C=C[C@H]4[C@@H](C2)N(C)CC[C@@]341`, the outcome in [1], in [2], in assay [3] and in [4] was inactive.

As to `c1ccccc1`, the result in assay [1], in assay [2], in assay [7] and in [8] was inactive.

In the case of `O=C1CN=C(c2ccccc2)c2cc(Cl)ccc2N1`, the compound was called inactive in [1], in assay [2], in assay [3] and in assay [4].

As to `CN(C)c1ccc(N(C)C)cc1`, the compound was called inactive in assay [1], in [2], in assay [3], in assay [4], in assay [5] and in assay [8].

In the case of `O=[N+]([O-])c1ccc2ccc3cccc4ccc1c2c34`, the call in [1], in assay [2], in assay [7], in assay [5], in assay [6] and in assay [8] was inactive. Besides, the call (in assay [10]; in assay [11]; in the assay with PGR (gene 5241) [12]; in assay [13]; in [14]) was inactive. In addition, the AC50 with PGR (gene 5241) [9] is 12.2 µM (active).

For the compound `CCC(COC(=O)c1cc(OC)c(OC)c(OC)c1)(c1ccccc1)N(C)C` (stereo unspecified), the call in [1], in [2], in assay [7], in assay [6], in [8] and in assay [15] was inactive. Further, the result (with THRA (gene 7067); in assay [16]; with THRB (gene 7068); in [17]) was inactive.

With `CCC1(c2ccccc2)CCC(=O)NC1=O` (stereo unspecified), the compound was classed as inactive in assay [1], in assay [2], in assay [7], in [5] and in [6].

With `CCCCCc1cc(O)c2c(c1)OC(C)(C)c1ccc(C)cc1-2`, the AC50 was 14.4 µM (active) in assay [1]; 22.3 µM (active) in assay [2]; 34.4 µM (active) in [3]; 14.9 µM (active) in assay [4]; 23.9 µM (active) in [5]; 19.8 µM (active) in [6]. Moreover, the AC50 in assay [8] is 29.9 µM (active).

With `CCCSc1cc(OC)c(CCN)cc1OC`, the compound was classed as inactive in assay [1], in [4] and in assay [6]. Also, the AC50 in assay [2] was 26.1 µM (active); in [3], 48 µM (active); in assay [5], 43.7 µM (active); in assay [8], 24.4 µM (active).

As to `Nc1ccc(Cc2ccc(N)c(Cl)c2)cc1Cl`, the result in assay [1], in [4], in [5], in assay [6] and in assay [8] was inactive. Moreover, the concentration at half-maximal activity (AC50) in [2] is 68.5 µM (active); in assay [3], 71.5 µM (active).
